# Inconclusive results are not listed. Calls of active or inactive are those of the source. The call rests on the fitted dose curve; in most records, active means well fitted activation curve with a large enough effect in the signal ratio in the repeat runs (not every such curve was filed as active); inconclusive means weak or mixed curves; inactive means flat fitted curve, though single readings scatter; the % refers to the signal ratio.
# Test: qHTS assay to identify small molecule agonists of the hypoxia (HIF-1) signaling pathway (AID 1224846)
# Details: HRE-bla ME-180 cells, beta-lactamase ratio, 17 h; series mostly up to 76.8 µM
# Excerpt: U.S. Tox21 Program National Center for Advancing Translational Sciences [NCATS] NIH Chemical Genomics Center [NCGC] U.S. Environmental Protection Agency [EPA] National Institutes of Environmental Health Sciences [NIEHS] National Toxicology Program [NTP] U.S. Food and Drug Administration [FDA] Tox21 Assay Overview: Hypoxia-inducible factor-1 (HIF-1) is the major hypoxia-regulated transcription factor that controls cellular responses to low oxygen concentration. HIF-1 is composed of two subunits: hypoxia responsive HIF-1-alpha and constitutively expressed HIF-1-beta, which is also known as aryl hydrocarbon receptor nuclear translocator. During hypoxic conditions, HIF-1-alpha heterodimerizes with HIF-1-beta and translocates into the nucleus where the HIF-1 complex binds to the hypoxia-response element (HRE) and activates expression of target genes such as VEGF (vascular endothelial growth factor). The HIF-1 pathway is essential to normal growth and development, and is involved in the pathophysiology of cancer, inflammation, and ischemia. Using a beta-lactamase reporter-gene under control of the hypoxia response element, a cell-based assay [CellSensor(TM) HRE-bla ME-180 from Life Technologies, Carlsbad, CA] was used to measure hypoxia-induced signaling. Tox21 10K library compounds were measured for their ability to induce the reporter gene activity.
# Tox21 Assay Protocol Summary: HRE-bla ME-180 cells were dispensed at 2,000 cells per well in 6 uL of assay medium containing 0.5% dialyzed FBS into black wall/clear-bottom 1536-well plates using a Multidrop Combi (Thermo Scientific, Waltham, MA) dispenser. After the assay plates were incubated at 37C and 5% CO2 for 5 hrs, 23 nL of compounds dissolved in DMSO, positive controls or DMSO only was transferred to each well of the assay plate using a Pintool station (Kalypsys, San Diego, CA). The assay plates were incubated at 37C and 5% CO2 for 17 hrs. One uL of LiveBLAzerTM B/G FRET substrate (CCF4-AM) (Life Technologies) was added to each well using a Flying Reagent Dispenser (Aurora Discovery, San Diego, CA).
row,Structure (SMILES),outcome
1,Cc1cnc(C2=NC(C)(C(C)C)C(=O)N2)c(C(=O)O)c1 (stereo not given),inactive
2,CC(C)(C)NCC(O)c1cc(Cl)c(N)c(C(F)(F)F)c1 (stereo not given),inactive
3,Clc1ccccc1,inactive
4,CC(C)CCCCCCCOC(=O)c1ccccc1C(=O)OCCCCCCCC(C)C,inactive
5,Nc1ccc2c(c1)Cc1ccccc1-2,inactive
6,COC1=CC(=O)O[C@@H](/C=C/c2ccc3c(c2)OCO3)C1,inactive
7,CCCN(CCOc1c(Cl)cc(Cl)cc1Cl)C(=O)n1ccnc1,inactive
8,CCCCC(CC)CO[N+](=O)[O-] (stereo not given),inactive
9,FC(F)OC(F)(F)C(F)Cl (stereo not given),inactive
10,COCc1cnc(C2=NC(C)(C(C)C)C(=O)N2)c(C(=O)O)c1 (stereo not given),inactive
11,CC(C)(C#N)C(C)(C)C#N,inactive
12,Nc1ccccc1C(=O)OCCc1ccccc1,inactive
13,O=C(N[C@H]1CN2CCC1CC2)c1ccc2c(c1)OCCO2,inactive
14,CC(C)c1ccc(NC(=O)N(C)C)cc1,inactive
15,CCCCC1C(=O)NC(=O)N(C2CCCCC2)C1=O (stereo not given),inactive
16,CCC1(CCC(C)C)C(=O)NC(=O)NC1=O,inactive
17,C[Si](Cn1cncn1)(c1ccc(F)cc1)c1ccc(F)cc1,inactive
18,CC(Cl)C(=O)O (stereo not given),inactive
19,CC(C)(C)NCC(O)c1ccccc1Cl (stereo not given),inactive
20,CN(C)N,inactive

row,Structure (SMILES),outcome
1,CN(C1CCCCC1)C1CCCCC1,inactive
2,N#CC(C#N)=Cc1ccc(O)c(O)c1,inactive
3,CCOC(=O)C1OC1(C)c1ccccc1 (stereo not given),inactive
4,CC(O)CN1CCN(CC(=O)[O-])CCN(CC(=O)[O-])CCN(CC(=O)[O-])CC1.[Gd+3] (stereo not given),inactive
5,c1ccc2sc(SNC3CCCCC3)nc2c1,inactive
6,CN1C(=O)CN=C(c2ccccc2)c2cc([N+](=O)[O-])ccc21,inactive
7,CN[C@@H](C)[C@H](O)c1ccccc1,inactive
8,Clc1ccc2ccccc2c1,inactive
9,CCCCCCCCCCCCCCCl,inactive
10,CN1CC[C@]23c4c5ccc(O)c4O[C@H]2[C@@H](O)CC[C@H]3[C@H]1C5,inactive
11,CCCN(CCC)C(=O)Cc1c(-c2ccc(Cl)cc2)nc2ccc(Cl)cn12,inactive
12,CC(C)CCON=O,inactive
13,O=C(Cc1ccccc1)OCCc1ccccc1,inactive
14,CCOP(=S)(S)OCC,inactive
15,CCC(=O)O[C@@H]1C=C2CCC3C(CCC4(C)C3CC[C@@H]4OC(=O)CC)C2CC1 (stereo not given in full),inactive
16,NP(N)(=O)NC(=O)c1ccc(F)cc1,inactive
17,CC(C)C1(C)N=C(c2ncccc2C(=O)O)NC1=O (stereo not given),inactive
18,CCOP(=O)(SC(C)CC)N1CCSC1=O (stereo not given),inactive
19,OCCSSCCO,inactive
20,Nc1cc(Cl)cc(C(=O)O)c1Cl,inactive

# — PubChem BioAssay (Tox21)
